In PubChem BioAssay (EPA / NIEHS):
Active and inactive are the calls of the source. How the source made its calls: active means hit-call score of the fitted dose curve at least 0.9, where 1 is the maximum; inactive means score below 0.9.

Target: Nuclear respiratory factor 1 (Homo sapiens) (UniProt Q16656)
Assay: ATG_NRF1_CIS: Attagene CIS-FACTORIAL HepG2 Assay for human Nuclear Respiratory Factor 1 (NRF1) Orphan Gene (AID 2282987)
Details: HepG2 NRF1 cis-element reporter, Attagene multiplex; actives raise or lower the signal
In short: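 Multiplexed cis-reporter assay, HepG2 cells, 24 h treatment. Total RNA → oligo(dT) RT → PCR with reporter-specific primers → 6-FAM primer extension → HpaI cut → CE. Bidirectional fit vs DMSO.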

Chain of Nuclear respiratory factor 1 (Homo sapiens) (Q16656 whole entry, looked up): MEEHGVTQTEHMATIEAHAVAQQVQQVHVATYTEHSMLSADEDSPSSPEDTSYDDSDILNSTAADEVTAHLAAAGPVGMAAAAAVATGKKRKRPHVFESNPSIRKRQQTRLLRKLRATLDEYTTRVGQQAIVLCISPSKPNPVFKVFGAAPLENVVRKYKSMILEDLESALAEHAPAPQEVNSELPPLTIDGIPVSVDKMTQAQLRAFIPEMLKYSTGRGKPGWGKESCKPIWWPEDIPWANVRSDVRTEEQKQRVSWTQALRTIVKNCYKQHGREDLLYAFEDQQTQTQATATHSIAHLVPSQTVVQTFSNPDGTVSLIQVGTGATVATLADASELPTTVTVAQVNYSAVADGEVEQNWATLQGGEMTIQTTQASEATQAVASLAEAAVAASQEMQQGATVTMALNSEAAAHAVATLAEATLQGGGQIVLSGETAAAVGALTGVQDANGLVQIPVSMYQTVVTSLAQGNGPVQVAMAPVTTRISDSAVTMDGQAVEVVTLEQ

SMILES	outcome	AC50
CC(=O)C=O	inactive	
CCC(Cc1c(I)cc(I)c(N)c1I)C(=O)O (stereo unspecified)	inactive	
CCC(=O)OC(C)c1ccccc1 (stereo unspecified)	inactive	
CCCCCC/C=C/CCCCCCCC(=O)O	inactive	
c1ccc(C[P+](c2ccccc2)(c2ccccc2)c2ccccc2)cc1	inactive	
Cc1ccc2c(c1)OCC(=O)CO2	inactive	
CC(O)C#CC(C)O (stereo unspecified)		143 µM (active)
CC1CCCCC1	inactive	
O=C1c2ccccc2C(=O)c2c(Cl)cccc21	inactive	
COC(=O)c1ccc(C=O)cc1	inactive	
COCCC(=O)OC	inactive	
CCOC(=O)CCC(C)=O	inactive	
C[Si](C)O[Si](C)C	inactive	
CO[Si](CCCOCC1CO1)(OC)OC (stereo unspecified)	inactive	
CCCCCCCCn1sc(Cl)c(Cl)c1=O	inactive	
Nc1cccnc1N	inactive	
CC(C)OC=O	inactive	
Oc1ccc(C2(c3ccc(O)c(C4CCCCC4)c3)CCCCC2)cc1C1CCCCC1	inactive	
CC1=CCC2C(=O)OC(=O)C2C1 (stereo unspecified)	inactive	

SMILES	outcome	AC50
CCCCOC(=O)C(C)O (stereo unspecified)	inactive	
CN1CN(C)CN(C)C1	inactive	
C=C(C)CCCC	inactive	
F[Si-2](F)(F)(F)(F)F	inactive	
CC(=O)c1ccccc1N	inactive	
CSc1ccc(O)cc1C	inactive	
O=C(Cl)c1ccc(Cl)cc1Cl	inactive	
CCCCCCCCCCCC(=O)Cl	inactive	
CCCCCCCC/C=C\CCCCCCCC(=O)OCC(O)CO (stereo unspecified)	inactive	
Cc1cc(=O)[nH]c(C(C)C)n1	inactive	
CCCCCCCC/C=C\CCCCCCCC(=O)N(C)CC(=O)O	inactive	
CSc1ccc(Cl)cc1	inactive	
CC(C)OC(=O)COc1ccc(Cl)cc1Cl	inactive	
CCc1cccc(C)c1N(C(=O)C(=O)O)C(C)COC (stereo unspecified)	inactive	
CCC(C)CO (stereo unspecified)	inactive	
CC(C)Nc1ccc(NC(C)C)c2c1C(=O)c1ccccc1C2=O	inactive	
CC(C)CC=C(C=O)c1ccccc1	inactive	
C#CC(O)CCC (stereo unspecified)	inactive	

Tested on: not listed separately
Assay: ATG_NFI_CIS: Attagene CIS-FACTORIAL HepG2 Assay for human Nuclear Factor I (NFI) (AID 2282989)
Details: HepG2 cis-regulatory reporter, NFI response element transcription; actives raise or lower the signal
In short: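 Reporter transcription driven by endogenous transcription factors in HepG2 cells; 24 h treatment. Quantitation by labelled RT-PCR fragments on capillary electrophoresis, gain- or loss-of-signal relative to DMSO.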

SMILES	outcome	AC50
CC(=O)C=O	inactive	
CCC(Cc1c(I)cc(I)c(N)c1I)C(=O)O (stereo unspecified)	inactive	
CCC(=O)OC(C)c1ccccc1 (stereo unspecified)	inactive	
CCCCCC/C=C/CCCCCCCC(=O)O	inactive	
c1ccc(C[P+](c2ccccc2)(c2ccccc2)c2ccccc2)cc1	inactive	
Cc1ccc2c(c1)OCC(=O)CO2	inactive	
CC(O)C#CC(C)O (stereo unspecified)		127 µM (active)
CC1CCCCC1	inactive	
O=C1c2ccccc2C(=O)c2c(Cl)cccc21	inactive	
COC(=O)c1ccc(C=O)cc1	inactive	
COCCC(=O)OC	inactive	
CCOC(=O)CCC(C)=O	inactive	
C[Si](C)O[Si](C)C	inactive	
CO[Si](CCCOCC1CO1)(OC)OC (stereo unspecified)	inactive	
CCCCCCCCn1sc(Cl)c(Cl)c1=O	inactive	
Nc1cccnc1N	inactive	
CC(C)OC=O	inactive	
Oc1ccc(C2(c3ccc(O)c(C4CCCCC4)c3)CCCCC2)cc1C1CCCCC1		8.18 µM (active)
CC1=CCC2C(=O)OC(=O)C2C1 (stereo unspecified)	inactive	

SMILES	outcome	AC50
CCCCOC(=O)C(C)O (stereo unspecified)	inactive	
CN1CN(C)CN(C)C1	inactive	
C=C(C)CCCC	inactive	
F[Si-2](F)(F)(F)(F)F	inactive	
CC(=O)c1ccccc1N	inactive	
CSc1ccc(O)cc1C	inactive	
O=C(Cl)c1ccc(Cl)cc1Cl	inactive	
CCCCCCCCCCCC(=O)Cl	inactive	
CCCCCCCC/C=C\CCCCCCCC(=O)OCC(O)CO (stereo unspecified)	inactive	
Cc1cc(=O)[nH]c(C(C)C)n1	inactive	
CCCCCCCC/C=C\CCCCCCCC(=O)N(C)CC(=O)O	inactive	
CSc1ccc(Cl)cc1	inactive	
CC(C)OC(=O)COc1ccc(Cl)cc1Cl	inactive	
CCc1cccc(C)c1N(C(=O)C(=O)O)C(C)COC (stereo unspecified)	inactive	
CCC(C)CO (stereo unspecified)	inactive	
CC(C)Nc1ccc(NC(C)C)c2c1C(=O)c1ccccc1C2=O	inactive	
CC(C)CC=C(C=O)c1ccccc1	inactive	
C#CC(O)CCC (stereo unspecified)	inactive	

Target: Myc proto-oncogene protein (Homo sapiens) (UniProt P01106)
Assay: ATG_Myc_CIS: Attagene CIS-FACTORIAL HepG2 Assay for human Myelocytomatosis (Myc) Proto-Oncogene Transcription Factor (AID 2282990)
Details: HepG2, Attagene cis-reporter transcription factor activity; actives raise or lower the signal
In short: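 Multiplexed cis-reporter transcription in HepG2 cells after 24 h chemical treatment. Reporter mRNA measured by RT-PCR and capillary electrophoresis fluorescence; activity fitted bidirectionally against DMSO control.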

Chain of Myc proto-oncogene protein (Homo sapiens) (P01106 whole entry, looked up): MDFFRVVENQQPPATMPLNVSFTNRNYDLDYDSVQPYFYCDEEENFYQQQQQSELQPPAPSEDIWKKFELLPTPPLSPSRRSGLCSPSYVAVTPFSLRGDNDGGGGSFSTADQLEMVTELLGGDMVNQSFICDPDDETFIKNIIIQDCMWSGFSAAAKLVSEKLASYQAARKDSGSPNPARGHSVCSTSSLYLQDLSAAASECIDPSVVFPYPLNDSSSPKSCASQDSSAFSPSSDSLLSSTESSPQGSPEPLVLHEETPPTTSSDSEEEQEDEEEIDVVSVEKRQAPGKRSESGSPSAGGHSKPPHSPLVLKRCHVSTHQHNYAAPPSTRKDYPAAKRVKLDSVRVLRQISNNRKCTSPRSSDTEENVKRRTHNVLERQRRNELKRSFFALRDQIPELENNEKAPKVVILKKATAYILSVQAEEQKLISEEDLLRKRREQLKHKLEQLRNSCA

SMILES	outcome	AC50
CC(=O)C=O	inactive	
CCC(Cc1c(I)cc(I)c(N)c1I)C(=O)O (stereo unspecified)		148 µM (active)
CCC(=O)OC(C)c1ccccc1 (stereo unspecified)	inactive	
CCCCCC/C=C/CCCCCCCC(=O)O	inactive	
c1ccc(C[P+](c2ccccc2)(c2ccccc2)c2ccccc2)cc1	inactive	
Cc1ccc2c(c1)OCC(=O)CO2	inactive	
CC(O)C#CC(C)O (stereo unspecified)		53.3 µM (active)
CC1CCCCC1	inactive	
O=C1c2ccccc2C(=O)c2c(Cl)cccc21	inactive	
COC(=O)c1ccc(C=O)cc1	inactive	
COCCC(=O)OC	inactive	
CCOC(=O)CCC(C)=O	inactive	
C[Si](C)O[Si](C)C	inactive	
CO[Si](CCCOCC1CO1)(OC)OC (stereo unspecified)	inactive	
CCCCCCCCn1sc(Cl)c(Cl)c1=O	inactive	
Nc1cccnc1N	inactive	
CC(C)OC=O	inactive	
Oc1ccc(C2(c3ccc(O)c(C4CCCCC4)c3)CCCCC2)cc1C1CCCCC1	inactive	
CC1=CCC2C(=O)OC(=O)C2C1 (stereo unspecified)	inactive	

SMILES	outcome	AC50
CCCCOC(=O)C(C)O (stereo unspecified)	inactive	
CN1CN(C)CN(C)C1	inactive	
C=C(C)CCCC	inactive	
F[Si-2](F)(F)(F)(F)F	inactive	
CC(=O)c1ccccc1N	inactive	
CSc1ccc(O)cc1C	inactive	
O=C(Cl)c1ccc(Cl)cc1Cl	inactive	
CCCCCCCCCCCC(=O)Cl	inactive	
CCCCCCCC/C=C\CCCCCCCC(=O)OCC(O)CO (stereo unspecified)	inactive	
Cc1cc(=O)[nH]c(C(C)C)n1	inactive	
CCCCCCCC/C=C\CCCCCCCC(=O)N(C)CC(=O)O	inactive	
CSc1ccc(Cl)cc1	inactive	
CC(C)OC(=O)COc1ccc(Cl)cc1Cl	inactive	
CCc1cccc(C)c1N(C(=O)C(=O)O)C(C)COC (stereo unspecified)	inactive	
CCC(C)CO (stereo unspecified)	inactive	
CC(C)Nc1ccc(NC(C)C)c2c1C(=O)c1ccccc1C2=O	inactive	
CC(C)CC=C(C=O)c1ccccc1	inactive	
C#CC(O)CCC (stereo unspecified)	inactive	
